Most compounds without a hit are left out; they make up all but 10% or so of the library.
FLuc inh – inhibitors of firefly (Photinus pyralis) luciferase | P08659 | purified P. pyralis luciferase, luminescence, biochemical | Potency, µM (top dose mostly 115 µM), most hits filed as inhibitors | actives 2.5% (n = 76,000) | AID 1347043; also: nearly all actives have a fitted effect of over 65% in size
Target sequence (P08659 whole entry, looked up): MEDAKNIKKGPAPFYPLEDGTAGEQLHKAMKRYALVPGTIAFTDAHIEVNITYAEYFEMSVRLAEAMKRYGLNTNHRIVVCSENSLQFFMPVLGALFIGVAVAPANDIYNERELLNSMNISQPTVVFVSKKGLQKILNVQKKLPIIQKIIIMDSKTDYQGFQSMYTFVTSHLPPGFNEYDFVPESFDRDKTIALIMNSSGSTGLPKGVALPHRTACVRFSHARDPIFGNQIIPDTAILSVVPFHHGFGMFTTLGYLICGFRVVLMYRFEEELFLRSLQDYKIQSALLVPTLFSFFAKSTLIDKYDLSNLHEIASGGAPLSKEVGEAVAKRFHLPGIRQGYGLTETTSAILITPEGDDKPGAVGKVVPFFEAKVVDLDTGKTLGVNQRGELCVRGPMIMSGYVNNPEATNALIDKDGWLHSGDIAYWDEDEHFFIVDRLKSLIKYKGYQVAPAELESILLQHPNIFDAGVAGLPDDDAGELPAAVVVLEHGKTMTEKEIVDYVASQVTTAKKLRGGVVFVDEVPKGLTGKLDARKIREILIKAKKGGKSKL
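Purified 10nM P. pyralis luciferase with 10uM D-luciferin and 10uM ATP in 50mM Tris acetate pH 7.5, 10mM Mg acetate, 0.01% Tween-20, 0.05% BSA. qHTS titration; luminescence read by CCD imager.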
GPT2 inh – blocks human glutamate pyruvate transaminase 2 | Recombinant GPT2, coupled pyruvate oxidase/HRP Amplex Red fluorescence | actives 0.25% (n = 100,000) | Potency, µM (series often up to 57.7 µM), most hits filed as inhibitors | Q8TD30 | AID 1671188; also: nearly all actives have a fitted effect of over 60% in size
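Fluorescence read-out: pyruvate from GPT2 turnover coupled to pyruvate oxidase, HRP and Amplex Red (0.2mM ThPP, 0.2U/mL PO and HRP, 50uM Amplex final). Substrates 250uM a-KG, 2mM L-alanine; enzyme 10ng/uL; 30 min RT.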
NIH3T3 tox – NIH 3T3 cell cytotoxicity | NIH 3T3 viability, CellTiter-Glo ATP luminescence, 48-72 h | Potency, µM (highest dose often 96.7 µM), usual class: inhibitors | actives 4.3% (n = 94,000) | AID 1345082; also: nearly all actives have a fitted effect of over 55% in size
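Luminescent ATP readout (CellTiter-Glo, 10 min RT) after 48 or 72 hr compound exposure of NIH 3T3 cells seeded at 400 cells/well in 1536-well format; quantitative HTS.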
NPR1 antag – antagonists of human natriuretic peptide receptor Npr1; HEK293 hNpr1 GloSensor cGMP, ANP-stimulated luminescence; Potency, µM (series often up to 46.3 µM), actives largely listed as inhibitors; actives 1.6% (n = 76,000); AID 1347048; calls by dose curve; also: nearly all actives have a fitted effect of over 60% in size
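Compound pre-incubated 30 min at room temperature on GloSensor-loaded HEK293 cells stably carrying hNpr1 and the pGS-40F cGMP biosensor. Stimulation uses hNppA at 0.1 nM final; luminescence is taken at baseline and 20 min post-agonist.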
HEK cytotox – cytotoxic compounds in HEK 293 cells; HEK 293 viability, ATP luminescence (CellTiter-Glo), 48-72 h; actives 6.6% (n = 94,000); Potency, µM (series often up to 115 µM), usual class: inhibitors; also: nearly all actives have a fitted effect of over 60% in size
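HEK 293 cells seeded at 250 cells/well were exposed to compound for 48 or 72 hr at 37 degree Celsius. Viability taken as ATP content by CellTiter-Glo luminescence.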
A number is an active result; i = inactive; ? = inconclusive; nt = no result given. Unless noted, calls follow the shape of the dose curve; as a rule, active = well fitted curve in the direction sought with a large enough effect; inconclusive = small, poorly fitted or top-dose-only effect, or another doubt; inactive = no such curve, though single readings can be large; an effect the other way counts as inactive or inconclusive.

SMILES	FLuc inh	GPT2 inh	NIH3T3 tox	NPR1 antag	HEK cytotox
Cc1ccc(C2Cn3cnc(C(=O)N4CCC(C(=O)NCc5ccc(F)cc5)CC4)c3CO2)cc1 (centres undefined)	35.5µM	i	i	i	i
O=C(Nc1ccc2c(c1)OCCO2)N1CCCC1c1nc(CCOCC2CCCC2)no1 (centres undefined)	?	i	i	i	?
COc1ccc(NC(=O)c2cc3n(n2)CC(c2ccc(Cl)cc2)OC3)cc1 (centres undefined)	?	i	?	?	?
CCc1cc(=O)n(CC(=O)N2CCN(c3ccc(OC)cc3)CC2)c(-c2ccccc2)n1	i	i	i	i	i
COc1cncc(-c2cn(C)c(=O)n3cc(CNc4ccccc4)nc23)c1	i	i	?	i	?
CC1(C)[C@H]2CC[C@@H](CNC(=O)c3ccc(Cl)cc3)[C@@H]1C2	i	i	40µM	i	?
COC(=O)[C@@H]1[C@H]2C[C@@H]3c4[nH]c5ccccc5c4CCN3C[C@@H]2CC[C@@H]1O	nt	i	nt	nt	nt
Cc1ccc(OCC(=O)N2CC(C(=O)NCCc3ccncc3)C3(CCOCC3)C2)cc1 (centres undefined)	i	i	i	i	i
O=C(NC1CC1)c1nc(-c2cccnc2)c2ccccn12	nt	i	45µM	nt	i
O=c1n(-c2ccncc2)nc2n1CCN([S+](=O)([O-])c1cccs1)C2	i	i	i	i	i
COC1CN(c2cccc(F)c2)C12CCN(S(=O)(=O)Cc1ccccc1F)CC2 (centres undefined)	i	i	?	i	?
CNC(C)c1ccc(OC(F)(F)F)cc1 (centres undefined)	nt	i	i	nt	i
CCC(C)NC(=O)C1CCCN1C(=O)c1cccc(-c2ccccn2)c1 (centres undefined)	nt	nt	i	nt	i
COc1cccc(-c2cc(C3CCN(C(=O)Nc4cc(C)ccc4C)CC3)[nH]n2)c1	i	i	?	i	?
COc1ccc(OC)c(NC(=O)c2cc3n(n2)CC(c2ccc4c(c2)OCO4)OC3)c1 (centres undefined)	i	i	i	i	?
COc1ccc(CN2CCCC3(C2)C(=NC2CCCC2)NC(=O)N3c2cccnc2)cc1 (centres undefined)	nt	i	22µM	nt	i
CCc1nc(N2CCc3ccccc3C2)ncc1C(=O)O	22.4µM	i	25.1µM	i	31.6µM
Cc1cc(CNC(=O)Cc2ccc(-n3cnnn3)cc2)c2[nH]c(C)c(C)c2c1	i	i	20µM	i	?
Nc1cccc(-c2ccc(N3CCOCC3)nn2)c1	3.16µM	i	?	?	?
CC(C)(C)C(=O)N1CCC[C@@H]1C(=O)N1CCCC(c2nc3ccncc3[nH]2)C1 (some centres undefined)	nt	i	i	nt	i
Cn1ncc2c(C(=O)NCc3cccc(F)c3)cc(-c3ccccc3F)nc21	nt	nt	?	nt	45µM
NC(=O)Cc1c[nH]c2ncc(-c3ccccc3F)cc12	i	?	?	i	i
CN1CCC2(C1)CN(CC1CCOCC1)c1ccc(C(=O)NCCOc3ccccc3)cc12 (centres undefined)	i	i	31.6µM	i	?
COCCNC(=O)c1nc2sccn2c1-c1ccc(OC)cc1	nt	i	i	nt	i
O=C(NCc1ccc(F)cc1)c1ccc2nnc(-c3cccc(C(F)(F)F)c3)n2c1	nt	i	?	nt	39.8µM
SMILES	FLuc inh	GPT2 inh	NIH3T3 tox	NPR1 antag	HEK cytotox
O=C(c1nnc(CN2CCC(F)(F)CC2)n1-c1cccnc1)N1CCC[C@@H]1C(c1ccccc1)c1ccccc1	i	i	25µM	i	i
O=C(COc1ccc(F)cc1)N1CCCN(c2cc(-c3ccc(Br)cc3)[nH]n2)CC1	i	?	?	?	45µM
CC(C)N1CC[C@H](c2nc3ccc(C(F)(F)F)cc3[nH]2)C1	22µM	i	i	i	?
COc1ccc(-c2noc([C@@H]3C[C@@H](O)CN3Cc3cccc(C#N)c3)n2)cc1	22.4µM	i	i	?	?
CCOc1ccc(Cl)cc1CN(C)c1cc(C2CC(O)C2)nc(N)n1 (centres undefined)	i	i	31.6µM	?	39.8µM
O=C(C1CCCC1)N1CCN(c2nccc(Nc3ccccc3F)n2)CC1	nt	i	22µM	nt	?
CN(CC(=O)N1CCC(CCOc2ccc(F)cc2)C1)S(=O)(=O)c1cccs1 (centres undefined)	i	?	?	?	50µM
C=CCS(=O)(=O)N1CCCC(CCc2cccc(OC)c2)C1 (centres undefined)	i	?	i	i	?
O=S(=O)(c1ccccc1)N1CC(c2nc(-c3ccncc3)no2)C1	nt	i	?	nt	?
CCOc1ccc2c(n1)CCN(C(=O)CCC1CCCC1)C2	?	i	i	i	?
CC(C)c1cccc(NC(=O)c2cc3n(n2)CC(c2ccc(Cl)cc2)OC3)c1 (centres undefined)	i	i	i	i	?
O=C(c1ccccc1)N1CCCC(n2cc(-c3nc(-c4ccccc4)no3)nn2)C1 (centres undefined)	?	i	?	12.6µM	?
Cc1cc(C)cc(-c2ccc(CN3CCCC3C(=O)Nc3cccc(F)c3)cc2)c1 (centres undefined)	nt	i	?	nt	?
COC1CCC(C(=O)N2CC(COc3ccccc3)C3(C2)CN(c2ccccc2)C3)CC1 (centres undefined)	i	i	89.1µM	i	89.1µM
O=C(NCC1CC1)c1nc2cccnc2n(CCc2ccccc2)c1=O	nt	i	?	nt	?
COC(=O)[C@@H]1Cc2c([nH]c3ccccc23)[C@H]2C[C@@H](N3CCCCC3)C[C@@H](c3ccccc3F)N21	i	i	?	i	22µM
Cc1ccc(C2=NC3(CCN(C(=O)c4ccccc4Cl)CC3)ON2)cc1	32µM	i	i	?	i
O=C(Nc1ccccc1)N1CCC(C(=O)N2CCCC2c2nc3ccncc3[nH]2)CC1 (centres undefined)	nt	i	i	nt	i
O=[S+]([O-])(c1cccs1)N1CCCC2(CC(c3ccccc3)=NO2)C1 (centres undefined)	nt	i	?	nt	?
Cc1ccsc1C(=O)N1CCC2(CC1)C(=O)N(c1cccc(F)c1)C2c1ccccc1 (centres undefined)	nt	i	?	nt	25.1µM
[C-]#[N+]C1CCN(C(=O)c2cc(-c3cccc(C(F)(F)F)c3)c3nncn3n2)CC1	nt	i	i	nt	i
Cc1cccc(C(=O)NC2CCN(c3cc(-c4ccc(Cl)cc4)[nH]n3)CC2)c1	i	i	?	i	?
Cc1nn(-c2ccc(C(C)(C)C)cc2)c(C)c1[C@@H]1C=C[C@@H](NC(=O)CCC(=O)O)C1	20µM	i	i	i	?
CN(c1ccccc1)c1ccc2nnc(-c3cc(C(=O)NC4CCC(O)CC4)ccn3)n2n1 (centres undefined)	i	i	?	i	i
Cc1cc(C)cc(CN2CCCCC23Cc2ccccc2CNC3=O)c1 (centres undefined)	nt	i	?	nt	?

Source: PubChem (National Center for Advancing Translational Sciences (NCATS))
